Publication PMC7819943, “Rice protein-binding microarrays: a tool to detect cis-acting elements near promoter regions in rice”
In all, about 68,000 sequences were measured (“fluorescence intensity (a.u.)”: median about 9,100, highest 2% from about 16,000 on). The sample as a whole holds a higher share of the highest values than the screen did.

molecular target: OsWRKY34 (Oryza sativa, UniProt Q0JBA9 1-250); assay: protein-binding microarray (RPBM); PBS, 2% BSA, 51.3 ng/ul salmon testes DNA, 50 uM zinc acetate, 200 nM TF, 25 C, 1 h; high values mean tight binding; details: protein: recombinant; tags: N-terminal polyhistidine and DsRed monomer fusion (pET32a); label: CyDye5-dUTP incorporated in the synthesized complementary strand; 3' TTTTT single-stranded linker to array surface; dsDNA, one strand shown
Sequence (Q0JBA9 entry or part of it): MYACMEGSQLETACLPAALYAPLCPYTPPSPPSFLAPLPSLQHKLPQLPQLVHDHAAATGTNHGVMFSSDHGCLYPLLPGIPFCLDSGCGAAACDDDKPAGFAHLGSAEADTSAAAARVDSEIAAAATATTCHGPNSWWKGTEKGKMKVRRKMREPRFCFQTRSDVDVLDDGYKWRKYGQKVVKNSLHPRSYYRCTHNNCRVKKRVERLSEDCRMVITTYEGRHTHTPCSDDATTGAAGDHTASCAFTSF
In short: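 Ni–NTA purification followed expression in E. coli BL21-CodonPlus of transcription factors fused N-terminally to a polyhistidine tag and DsRed. At 200 nM in PBS with 2% BSA, salmon testes DNA and 50 µM zinc acetate, the protein was incubated for 1 h at 25 °C with a custom Agilent array that had been primer-extended with Cy5-dUTP and blocked with 2% BSA. After washing, the array was read on an Axon 4000B scanner. The binding signal is per-feature fluorescence intensity in arbitrary units.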

Sequence	binding signal
TACTGGTTCTACTTGATCTTATTTATCTTTTTATTCTATTCGGAGTCACCTAGTGCAG	10100 fluorescence intensity (a.u.)
GCCTCGTTTCCATCTCCGCCGCGCTCGCCGCGTTCACACTCGGAGTCACCTAGTGCAG	11400 fluorescence intensity (a.u.)
AGATTTTGGGTGTGTTTGGTTGCTTGCATTGTTTTAGTCTCGGAGTCACCTAGTGCAG	9320 fluorescence intensity (a.u.)
GGTTTTCATGGTGCTGTGGATGTTCACTAGCTTTGGAGGGCGGAGTCACCTAGTGCAG	10900 fluorescence intensity (a.u.)
TTTATTAGTTTGTGTCCTGGTTTTCTTTTTCAGTTAGATTCGGAGTCACCTAGTGCAG	8430 fluorescence intensity (a.u.)
CCGCCACATGCTGCTGCCGCCCCAGCCGTCGGCTGCTTCTCGGAGTCACCTAGTGCAG	8560 fluorescence intensity (a.u.)
GCTCTAACACACCTTCATCATGCATGCATATGTGCTATTTCGGAGTCACCTAGTGCAG	8080 fluorescence intensity (a.u.)
GATGGCGTACCAAAGTACTGGTAAAAACATCTTCAGTTTTCGGAGTCACCTAGTGCAG	22300 fluorescence intensity (a.u.)
CCACCGGCGGGCCCCACCATCTTGACTCCTCTCTGTGATCCGGAGTCACCTAGTGCAG	8610 fluorescence intensity (a.u.)
AAAATGTTTGACACCGTTGACTTTTTAGCATATGTTTGACCGGAGTCACCTAGTGCAG	30800 fluorescence intensity (a.u.)
AGAGCTTGTGTGGTGGTGGGGCATCAGTGTGTCAGTTGTGCGGAGTCACCTAGTGCAG	17100 fluorescence intensity (a.u.)
AAATATCAACCACATGCTCCTACTTCTATGGAAATTGATTCGGAGTCACCTAGTGCAG	10400 fluorescence intensity (a.u.)
ACTTTTGGTGGACCTTGGTTGTTTGGTCTGTTTCTCTCAGCGGAGTCACCTAGTGCAG	8680 fluorescence intensity (a.u.)
ACAATGTGACCCTATGTACAATTTACTCATATATTTTTATCGGAGTCACCTAGTGCAG	9570 fluorescence intensity (a.u.)
CGCCACCATCGCTGCGCCGCCATCGCCACCACCGCAGCCGCGGAGTCACCTAGTGCAG	8840 fluorescence intensity (a.u.)
CGGCGGCGGAGGAGGAGGAGGAGGAGGGCGCGGGGCGGCGCGGAGTCACCTAGTGCAG	21700 fluorescence intensity (a.u.)
GGCGTGTTGGTGTGCGTGGATTGGGTGGGTGAGGAGGATGCGGAGTCACCTAGTGCAG	13000 fluorescence intensity (a.u.)

Sequence	binding signal
AGATGGATGCTCTGCCCGCCGCCCTACCACCCTCTGCCATCGGAGTCACCTAGTGCAG	8030 fluorescence intensity (a.u.)
AATATAGTTGCTGATGCGCTGTCCAGGATGCCTGTTATACCGGAGTCACCTAGTGCAG	9400 fluorescence intensity (a.u.)
GCGAACTCCGAGCGCGGAGGTTGAGGCGGCGGCGAGCGTGCGGAGTCACCTAGTGCAG	9820 fluorescence intensity (a.u.)
TTGTTGGGTGGGGACGTGGGGTGGGGTTCATGGAGTGGTTCGGAGTCACCTAGTGCAG	24800 fluorescence intensity (a.u.)
TCCCTAAAATTTTTCACCCTTTCACATTAAACGTTTAACACGGAGTCACCTAGTGCAG	11400 fluorescence intensity (a.u.)
CGAATGGTCAAACATATGAGAAAAAGTCAACGATGTCATCCGGAGTCACCTAGTGCAG	13900 fluorescence intensity (a.u.)
GTTTGACATGCAGACTTGATTCTATCACCTATAGCATCTGCGGAGTCACCTAGTGCAG	28100 fluorescence intensity (a.u.)
CGGCTCGCTCAACCATACCACCTTTTCAAATTCATTTTTCCGGAGTCACCTAGTGCAG	11600 fluorescence intensity (a.u.)
GTCCGCTTCCATTGGGAGCGCGGCTACTGGCTGGGTTTACCGGAGTCACCTAGTGCAG	8770 fluorescence intensity (a.u.)
TTGGTTTTGGTTTGGGTGGTTGATGTGTGGGTGGTGGTGGCGGAGTCACCTAGTGCAG	19000 fluorescence intensity (a.u.)
CCCATTTGCCATGTCAACGCACCGTACTAATTAATCCTTGCGGAGTCACCTAGTGCAG	10200 fluorescence intensity (a.u.)
AGAGAGAGGTTGCTGTTTCGATGCGTATTTCTGCAGCTTTCGGAGTCACCTAGTGCAG	10100 fluorescence intensity (a.u.)
ATGACTTTAATATGTTAGCTTTTCATGCATGTGTCAATTTCGGAGTCACCTAGTGCAG	8700 fluorescence intensity (a.u.)
TTTTTGGGTTGGGTTGGGGACGCGCTGTTTCGACGTGGGGCGGAGTCACCTAGTGCAG	19000 fluorescence intensity (a.u.)
ATATATATATATATATATATATATATATATATGCAGCATGCGGAGTCACCTAGTGCAG	13100 fluorescence intensity (a.u.)
TGTTGGTGGTGAGGTGTGAGGTGAGGTGGGGTGGTGTGGCCGGAGTCACCTAGTGCAG	10100 fluorescence intensity (a.u.)
